We go through 21 compounds from PubChem BioAssay AID1049 (The Scripps Research Institute Molecular Screening Center, 2008).

Molecules are shown by their SMILES. Among all 200,000 compounds or so, about 780 (0.39%) were called active. The sample holds actives, similar compounds and a random draw of the others, so the mix is not that of the screen. Unmarked numbers belong to inactive results. Rule as the data show it: active = TR-FRET ratio above about 2000; inactive = the rest.

This experiment can be described thus: TR-FRET signal artefacts, primary screen, artefact control for PPARgamma SRC-2 agonist project, biochemical (AID 1049). The settings on record: TR-FRET artefact counter-screen; at 8 µM; hits give high values. (In general: In TR-FRET formats the signal depends on donor and acceptor labels being close together.)
Regarding `C/C(N)=C(/C#N)C(=O)COC(=O)c1cc(-c2ccccc2)nc2ccc(Br)cc12`, the TR-FRET ratio is 1540.

On to `N#Cc1c2c(c(-c3ccccc3)[nH]c1=O)CCCC2`, for which the TR-FRET ratio is 1620.

For the compound `O=C(/C=C/c1ccc(Cl)cc1Cl)NCc1ccco1`, the TR-FRET ratio is 1530.

As to `COc1ccc(OC)c(C(=O)CSc2nnc(-c3cccs3)o2)c1`, the TR-FRET ratio was 1750.

`Cc1nnc(SCc2cccc(Cl)c2)n(N)c1=O`: the TR-FRET ratio is 1460.

Turning to `CCCCCC(O)c1cccc(OCc2ccc3ccccc3n2)c1` (stereo unspecified), the TR-FRET ratio was 1460.

With `O=C(CSc1nc2c(cnn2-c2ccc(F)cc2)c(=O)[nH]1)N1CCCCCC1`, the TR-FRET ratio is 1460.

For the compound `Cc1cc(C)c2c(c1)cc(C)c1nnc(SCC(=O)Nc3cc(C)on3)n12`, the TR-FRET ratio was 1970 (active).

Take `C/C=C(\C)C(=O)NCCN1C2=NC[C@H](Cc3ccc(O)cc3)N2C[C@@H]1Cc1ccc(OC)cc1`: the TR-FRET ratio was 1390.

Consider `CC(NC(=S)Nc1ccc(S(N)(=O)=O)cc1)c1ccc2c(c1)OCO2` (stereo unspecified), for which the TR-FRET ratio was 1640.

Regarding `C=CCn1c(-c2sc(-c3ccccc3)nc2C)n[nH]c1=S`, the TR-FRET ratio was 1590.

On to `CCOC(=O)C1(Cc2cccc(OC)c2)CCN(C(C)CC(C)(C)O)CC1` (stereo unspecified), for which the TR-FRET ratio was 1480.

With `Cc1cccc2cc(C#N)c(N3CCCC3)nc12`, the TR-FRET ratio is 1510.

Turning to `Cc1ccccc1-n1nc(C)c2c1N=C1C(Cl)=CC(Cl)=CN1C2c1ccc(C(=O)O)cc1` (stereo unspecified), the TR-FRET ratio is 1440.

On to `Cc1c(Cc2ccccc2)c(=O)oc2cc(OCC(N)=O)ccc12`, for which the TR-FRET ratio is 1400.

Consider `Cc1ccc(/C=N\n2c(-c3ccccc3)n[nH]c2=S)s1`, for which the TR-FRET ratio is 1450.

As for `CCCOc1ccc(C2C(C(=O)c3ccc(C)o3)=C(O)C(=O)N2CCCn2ccnc2)cc1` (stereo unspecified), the TR-FRET ratio is 2170 (active).

As for `COc1ccc(/C(O)=C2\C(=O)C(=O)N(Cc3ccco3)C2c2ccc(OC)cc2OC)cc1` (stereo unspecified), the TR-FRET ratio is 1620.

For `CCOC(=O)c1ccc[n+](CC(=O)Nc2ccccc2OC(F)F)c1`, the TR-FRET ratio is 1350.

On to `N#Cc1ccc(-c2ccc(Cl)cc2)nc1Oc1ccc(F)cc1`, for which the TR-FRET ratio is 5180 (active).

For the compound `COC(=O)CN1C(=O)N/C(=C/c2ccc(OC)c(C)c2OC)C1=O`, the TR-FRET ratio is 1240.
